Source: PubChem
A selection: hits, their analogues and other compounds. The true share with any hit is near 0.66%.
Rango-impB inh: inhibitors of Rango-importin beta complex formation; Rango CFP/YFP FRET sensor + importin beta, 45 min; actives 0.031% (n = 340,000); Potency, µM (top dose mostly 92.2 µM), for inactives: at the highest dose inhibition of complex formation; Q14974;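 further: 0% = DMSO wells and 100% = buffer wells lacking importin beta; nearly all actives have a fitted effect of over 15% in size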
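Inhibition scored from the CFP 486 nm/YFP 530 nm FRET ratio 45 min after adding 0.125 microM importin beta to 50 nM Rango biosensor preincubated 5 min with compound (room temperature, PBS with DTT, Tween-20, BSA). No-importin wells as positive control.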
gsp agonist: gsp mutant agonism. gsp mutant cells, cAMP HTRF, 30 min. Potency, µM (doses to about 76.9 µM), inactives show at the top dose activation (cAMP increase), actives largely listed as activators. actives 0.13% (n = 340,000); active means well fitted activation curve with a large enough effect; inconclusive means small, poorly fitted or top-dose-only effect, or another doubt; inactive means no such curve, though single readings can be large or run the other way; cell line not stated here;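 further: phosphodiesterase inhibitor Ro 20-1724 added with compounds to block cAMP breakdown; nearly all actives have a fitted effect of over 60% in size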
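Cells stably selected in G418 were plated at 2000/well, grown 16-24 hr, then given compounds in DMSO with the PDE inhibitor […] (300 uM solution added) for 30 min at 37C; cAMP was read by HTRF.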
Rango dissoc inh: inhibition of RanGTP-driven Rango-importin beta dissociation; Biochemical FRET Rango-importin beta, RanGTP-induced dissociation; Potency, µM (series often up to 46.1 µM), inactives show at the top dose activity change, negative = inhibition; actives 0.071% (n = 340,000); AID 540253; further: % of control where 0% means no effect; nearly all actives have a fitted effect of over 45% in size
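Compounds preincubate 5 min with complex of recombinant Rango and importin beta in PBS with 1 mM DTT. Ran (0.6 uM) loaded with 2 mM GTP plus 0.2 uM RCC1 starts dissociation; FRET is recorded 45 min later.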
gsp antagonist: antagonists of gsp mutant (McCune-Albright syndrome). gsp-mutant cells, cAMP HTRF, 30 min. Potency, µM (highest dose often 76.9 µM), inactives show at the top dose activity change, negative = inhibition, usual class: inhibitors. actives 0.4% (n = 340,000); calls by dose curve; cell line not stated here;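 further: intracellular cAMP measured with PDE inhibitor Ro 20-1724 present during compound exposure; on the % scale 0 is the no-effect control and ±100 the full control effect; nearly all actives have a fitted effect of over 65% in size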
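HTRF cAMP measurement after 30 min RT detection following 30 min, 37C compound treatment alongside […] (added as 300 uM solution) in G418-selected cells seeded at 2000/well and grown 16–24 h.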
* = called active by the depositor; ? = inconclusive; . = not tested or not shown; [ ] = remark or other dose. Unless noted, the call rests on the fitted dose curve. Potency means the concentration at half of the fitted maximal effect.

SMILES	Rango-impB inh	gsp agonist	Rango dissoc inh	gsp antagonist
O=S(=O)(c1cccnc1)N1CCCC(Nc2ccc(F)c(F)c2)C1 (stereo not drawn)	.	-71%	.	.
CCOC(=O)COc1cc(OCC(=O)OCC)c2c3c(c(=O)oc2c1)CCCC3	-5%	11µM*	-5%	?
CCN(CC)c1ccc(Nc2nc(N3CCOCC3)c3ccccc3n2)cc1	0%	-19%	-3%	50µM*
COCCn1c(CN2CCN(C(=O)c3ccco3)CC2)nc2c1c(=O)n(C)c(=O)n2C	5%	18µM*	-11%	-5%
Cc1ccc(-c2nn(-c3ccccc3)cc2/C=N/NC(=O)c2ccc(Br)o2)cc1	-2%	0%	?	32µM*
CC(C)c1c(C(=O)N/N=C/c2ccc(OCc3ccccc3)cc2)nnn1-c1nonc1N	-2%	?	0%	-13%
CCOC(=O)CC(=O)CSc1nc2c(cc1C#N)CCC2	?	16%	?	-11%
CCOC(=O)C1CCN(C(=O)CN2C(=O)CSc3ccc(S(=O)(=O)N4CCOCC4)cc32)CC1	2%	3.5µM*	-2%	5%
COCCN(CCOC)C(=O)c1cc2c(=O)n3ccccc3nc2s1	-6%	4µM*	-16%	45%
COc1ccc(-c2ocnc2C(=O)N2CCN(Cc3cccnc3)CC2)cc1	-3%	-11%	1%	3%
Cc1cc(NS(=O)(=O)c2ccc(Nc3nc(-c4ccc(C)c(C)c4)cs3)cc2)no1	-4%	-7%	1%	22µM*
COc1cc(C(=O)Nc2ccc(C)cn2)ccc1OCC(=O)N1CCOCC1	1%	29%	2%	-4%
CO[C@H](C(=O)N(C)C[C@@H]1OCc2ccccc2-c2c(n(C)c3ccccc23)C(=O)N([C@H](C)CO)C[C@@H]1C)c1ccccc1	.	-15%	.	.
Cc1sc2ncnc(N3CCC(C(=O)Nc4ccc(OC(F)F)c(Cl)c4)CC3)c2c1C	0%	-35%	-4%	28µM*
CCOC(=O)C1CCN(C(=O)c2ccc3nc(-c4ccc(OC)cc4)c(-c4ccc(OC)cc4)nc3c2)CC1	?	4%	16µM*	?
CN1C(=O)/C(=C/c2ccccc2Cl)Sc2ccc(C(=O)N3CCCC3)cc21	0%	1%	0%	32µM*
COc1cccc(N2CCN(c3ncnc4c3[nH]c3ccc(F)cc34)CC2C)c1 (stereo not drawn)	-3%	-17%	-5%	3.5µM*
CCOCCCNC(=S)N1CCN(c2nc(-c3ccccc3)cs2)CC1	1%	-59%	-13%	50µM*
CCOC(=O)c1sc2nc(C)n(N)c(=O)c2c1C	-5%	-5%	0%	0%
COc1ccc(/C=C2/CCC(CN3CCOCC3)C2=O)cc1 (stereo not drawn)	-1%	0%	-5%	17%
O=C(COC(=O)CNC(=O)c1ccc(Br)o1)Nc1ccc2c(c1)OCCO2	-4%	-114%	-8%	50µM*
COc1cc(NC(=O)CNC(c2ccccc2)c2ccccc2)cc(OC)c1OC	-3%	-14%[15.4 µM]	9%	-12%
COc1ccc(/C=C2\Sc3ccc(C(=O)N4CCCC4)cc3N(C)C2=O)cc1OC	0%	?	12%	0%
CCOC(=O)c1c(-c2ccc(OC)c(OC)c2)csc1NC(=O)C1CCCO1 (stereo not drawn)	-2%	-4%[15.4 µM]	-4%	25µM*
Cc1cc(CN(Nc2ccccc2)c2ccccc2)cc(C)n1	.	-9%	.	.
SMILES	Rango-impB inh	gsp agonist	Rango dissoc inh	gsp antagonist
CCN(CC)C(=O)c1cc2c(=O)n3ccccc3nc2s1	-5%	?	-17%	18%
CN(CC(=O)Nc1ccc(F)cc1)C(=O)CN1C(=O)NC(CCc2ccccc2)C1=O (stereo not drawn)	.	37%	.	.
c1ccc2c(c1)[nH]c1c(N3CCC4(CC3)OCCO4)ncnc12	-2%	-26%	-1%	32µM*
Cc1cc(C)c(C#N)c(SCc2ccc(C(=O)O)cc2)n1	9%	-3%	40%	40µM*
Cc1cc(C)cc(OCC(=O)N/N=C/c2ccc([N+](=O)[O-])o2)c1	5%	3%[15.4 µM]	3%	3%
Cc1sc(N(C(=O)CCc2ccccc2)c2ccc(C(=O)O)cc2)nc1-c1ccccc1	-1%	-7%	-2%	-35%
Cc1cc(C)c(C#N)c(SCc2ccccc2)n1	-1%	-19%	12%	-10%
COc1ccc(S(=O)(=O)N2CCC(C(=O)NCCC(=O)NCc3ccncc3)CC2)cc1	-3%	-2%	0%	22%
COc1cccc(N2CCN(C(=O)c3ccc(OC)c(S(=O)(=O)NC4CC4)c3)CC2)c1	.	-69%	.	.
CC(NC(=O)c1ccc2c(c1)C(=O)N(Cc1cccnc1)C2=O)c1ccccc1 (stereo not drawn)	6%	5%	22%	-7%
COc1ccc2c(c1)[nH]c1c(N3CCN(Cc4ccc5c(c4)OCO5)CC3)ncnc12	0%	-68%	6%	40µM*
COCCNCCCOc1ccc(C)cc1Br	1%	-75%	7%	35µM*
Cc1nc2c(C(=O)NCCC(C)C)c[nH]n2c(=O)c1Cc1ccccc1F	-3%	-19%	-6%	20µM*
Cn1c(=O)c2c(nc(N3CCCCC3)n2CCCNC2=NCCCC2)n(C)c1=O	-2%	13µM*	-7%	21%
CCN1C(=O)[C@H]2[C@@H](c3ccc(C(F)(F)F)cc3)N[C@]3(CCCN(Cc4ccco4)C3=O)[C@H]2C1=O	.	1%	.	.
Cc1ccc(C)n1-c1ccc(-c2ccnc(N)n2)cc1	?	-4%[15.4 µM]	15µM*	-2%
CCOC(=O)c1c(C)[nH]c(C(=O)COC(=O)CNS(=O)(=O)c2ccc(C)cc2)c1C	?	-17%	7%	32µM*
CCn1c(SCC(=O)c2[nH]c(C)c(C(C)=O)c2C)nnc1-c1ccccc1	-4%	-3%	-25%	20µM*
O=C1C=CC2=C3c4cc(O)c(O)cc4CC3(O)COC2=C1O (stereo not drawn)	?	.	-11%	-9%
Cc1onc(-c2ccccc2)c1-c1ccnc(N)n1	?	-1%[15.4 µM]	?	0%
Cc1cc(C)c(O)c(-c2cc(C(=O)Nc3ccc(S(=O)(=O)N4CCOCC4)cc3)[nH]n2)c1	0%	1%	-1%	28µM*
CC(Oc1ccccc1)C(=O)N1CCC2(CC1)Oc1ccc(F)cc1C(=O)C21CC(c2cccnc2)=NO1 (stereo not drawn)	4%	.	9%	?
CCC1(C)Cc2c(sc3c2c2ncnn2c2nnc(SCC(=O)NCc4ccco4)n32)CO1 (stereo not drawn)	-2%	2.8µM*	0%	-1%[15.4 µM]
CCOC(=O)CC(=O)CSc1nc2c(c(-c3cccs3)c1C#N)CCC2	?	?	21µM*	4%
Cn1c(=O)c2c(ncn2CC(=O)NC2CCCCC2)n(C)c1=O	0%	13µM*	15%	14%
